About 83,000 compounds went through this panel and 20% of them were active in at least one assay; those are over-represented in the sample as a whole.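 Interpretation: 100, growth as untreated; towards 0, rising growth inhibition; 0, no net growth; 0 to -100, cell death. Compounds scoring below 10 were considered active.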 A number with no mark means an inactive call. Activity calls are given as the source filed them.
The compounds below were run on K-562 leukemia (assay: NCI-60 one-dose screen, 48 h (100 = growth as untreated, 0 = no growth, -100 = all killed)). Details: 10 µM unless noted.

Question: How did the growth turn out when `S=C(Sc1ccc(Cl)cc1)Sc1ccc(Cl)cc1` was run?
Answer: -44% (active)

Question: How did the growth turn out when `O=C(O)c1ccc([N+](=O)[O-])cc1S(=O)(=O)O` was run?
Answer: 107%

Question: For `O=C(O)CC1=CCCCC1`, which growth is on record?
Answer: 102%

Question: Which growth does the source give for `O=C1C=C[C@H](O)[C@@]2(CO)O[C@@H]12` here?
Answer: 4.07% (active)

Question: How did the growth turn out when `NC(=O)NCCO` was run?
Answer: 99.2%

Question: `O=C(O)C1CCCN1C(=O)OCc1ccccc1` (stereo unspecified) was tested. Which growth did it give?
Answer: 99.1%

Question: For `C=CC(C)(C)n1cc(C2=C(O)C(=O)C(c3cn(C(C)(C)C=C)c4ccccc34)=C(O)C2=O)c2ccccc21`, which growth is on record?
Answer: 79.5%

Question: Which growth does the source give for `COC(=O)c1cccc([N+](=O)[O-])c1` here?
Answer: 120%

Question: With `CCOC(=O)C(=O)CC(=O)c1ccccc1` as the compound, how does the growth read?
Answer: 118%

Question: Which growth does the source give for `O=Cc1ccc(F)cc1` here?
Answer: 127%

Question: For `CC1CC2C3CCC4=CC(=O)CCC4(C)C3CCC2(C)C1(O)C(=O)CO` (stereo unspecified), which growth is on record?
Answer: 98.4%

Question: With `CC(CC(CCC(=O)O)(c1ccccc1)c1ccccc1)N(C)C` (stereo unspecified) as the compound, how does the growth read?
Answer: 103%

Question: For `Cc1ccc(S(=O)(=O)Oc2ccc3sc4c(CO)ccc(NCCN(C)C)c4c(=O)c3c2)cc1`, which growth is on record?
Answer: -61.4% [100 µM] (active)

Question: `O=C(OCC1CCCO1)c1ccc([N+](=O)[O-])cc1` (stereo unspecified) was tested. Which growth did it give?
Answer: 111%

Question: `Nc1c(Br)cc(O)c2c1C(=O)c1ccccc1C2=O` was tested. Which growth did it give?
Answer: 66.3%

Question: For `CC(=O)N(C(C)=O)c1ccc(C)cc1`, which growth is on record?
Answer: 99.1%

Question: `CC1(C)C2CCC1(C)C1(C2)OCCS1` (stereo unspecified) was tested. Which growth did it give?
Answer: 96.5%

Question: With `O=c1n(CC2CO2)c(=O)n(CC2CO2)n1CC1CO1` (stereo unspecified) as the compound, how does the growth read?
Answer: 57.4%

Question: How did the growth turn out when `S=C=Nc1ccc2ccccc2c1` was run?
Answer: 96%

Question: Which growth does the source give for `O=C(O)c1c[nH]c2ccccc2c1=O` here?
Answer: 93.1%

Question: For `Cc1[nH]n(-c2ccccc2)c(=O)c1C=NC(=S)C(N)=S`, which growth is on record?
Answer: 101%

Question: How did the growth turn out when `CC(=O)N(C)N=Nc1ccc(C)cc1` was run?
Answer: 105%

Question: `COc1ccc2c(Cl)cc(NC(=O)Nc3c(C)cccc3C)nc2c1` was tested. Which growth did it give?
Answer: 72.6%

Question: How did the growth turn out when `O=C(c1ccc(Cl)cc1)N1CCCCC1` was run?
Answer: 97.2%

Question: For `CC(=O)NC(O)C(Cl)Cl` (stereo unspecified), which growth is on record?
Answer: 84.3%

Question: For `CCC(/C=C\C(C)=O)CC`, which growth is on record?
Answer: 113%

Question: With `CCOC(=O)C(COS(C)(=O)=O)(COS(C)(=O)=O)C(=O)OCC` as the compound, how does the growth read?
Answer: 101%

Question: How did the growth turn out when `CC(=O)NNC(=S)N/C=C/c1c(C)ccc([N+](=O)[O-])c1[N+](=O)[O-]` was run?
Answer: 102%

Question: How did the growth turn out when `CC(=O)N(CCCCCCN(C(C)=O)C(C)=O)C(C)=O` was run?
Answer: 102% [100 µM]

Question: Which growth does the source give for `CC(=O)NCNC(C)=O` here?
Answer: 112%

Question: `NNc1ncccn1` was tested. Which growth did it give?
Answer: 102%

Question: Which growth does the source give for `CC12CCC3c4ccc(O)cc4CCC3C1CCC2=O` (stereo unspecified) here?
Answer: 93.9%

Question: With `Nc1cc2ccccc2c(O)c1O` as the compound, how does the growth read?
Answer: 5.25% (active)

Question: Which growth does the source give for `S=c1nc(-c2ccccn2)c(-c2ccccn2)n[nH]1` here?
Answer: 105%

Question: How did the growth turn out when `CC(C)Sc1ncnc2nc[nH]c12` was run?
Answer: 113%

Question: How did the growth turn out when `Clc1cccc(Cl)c1C1CSc2ccccc2N=C1c1ccccc1` (stereo unspecified) was run?
Answer: 4.38% (active)

Source: PubChem BioAssay (NCI)
